# The supplement of paper PMC8728848
# This excerpt belongs to a sample that is enriched for the strongest signals.
# What was measured:
# Test in all cases: glycan array binding signal (z-score within array); higher = stronger binding
# Settings in all cases: glycan notation: IUPAC condensed, linker removed
# [1] = target: Fuc(a1-2)Gal(b1-3)GalNAc(b1-4)[Neu5Ac(a2-3)]Gal(b1-4)Glc
# Procedure, shortened: (§1)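 Glycan array data were curated from 3228 arrays in the Consortium for Functional Glycomics database and kept only where the protein sequence was available. Glycan names were converted to IUPAC-condensed notation, and columns mapping to the same glycan were averaged. The binding signal is a within-array Z-score, averaged across arrays of the same protein sequence at different concentrations or buffers and across linkers. Negative Z-scores can be read as non-binding.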
# Fuc(a1-2)Gal(b1-3)GlcNAc = target: Fuc(a1-2)Gal(b1-3)GlcNAc
# Procedure, shortened: as §1
# Fuc(a1-2)Gal(b1-4)GlcNAc = target: Fuc(a1-2)Gal(b1-4)GlcNAc
# Procedure, shortened: as §1
# [2] = target: Fuc(a1-2)Gal(b1-4)[Fuc(a1-3)]GlcNAc(b1-3)Gal(b1-4)[Fuc(a1-3)]GlcNAc
# Procedure, shortened: as §1
# [3] = target: Fuc(a1-3)[Gal(b1-4)]GlcNAc(b1-2)Man(a1-3)[Fuc(a1-3)[Gal(b1-4)]GlcNAc(b1-2)Man(a1-6)]Man(b1-4)GlcNAc(b1-4)GlcNAc
# Procedure, shortened: as §1
# [4] = target: Gal(a1-4)Gal(b1-4)GlcNAc(b1-3)Gal(b1-4)Glc
# Procedure, shortened: as §1
# [5] = target: Gal(b1-4)GlcNAc(b1-3)[Gal(b1-4)GlcNAc(b1-6)]Gal(b1-4)GlcNAc
# Procedure, shortened: as §1
# [6] = target: Gal(b1-4)GlcNAc(b1-6)GalNAc
# Procedure, shortened: as §1
# Gal3S(b1-4)GlcNAc6S = target: Gal3S(b1-4)GlcNAc6S
# Procedure, shortened: as §1
# [7] = target: GalNAc(b1-3)Gal(a1-4)Gal(b1-4)GlcNAc
# Procedure, shortened: as §1
# [8] = target: GlcNAc(a1-3)Gal(b1-4)GlcNAc
# Procedure, shortened: as §1
# [9] = target: GlcNAc(a1-6)Gal(b1-4)GlcNAc
# Procedure, shortened: as §1
# Kdn(a2-6)Gal(b1-4)GlcNAc = target: Kdn(a2-6)Gal(b1-4)GlcNAc
# Procedure, shortened: as §1
# [10] = target: Man(a1-2)Man(a1-3)[Man(a1-2)Man(a1-6)]Man(a1-6)[Man(a1-2)Man(a1-2)Man(a1-3)]Man(b1-4)GlcNAc(b1-4)GlcNAc
# Procedure, shortened: as §1
# [11] = target: Man(a1-2)Man(a1-6)[Man(a1-3)]Man(a1-6)[Man(a1-2)Man(a1-2)Man(a1-3)]Man
# Procedure, shortened: as §1
# [12] = target: Man(a1-2)Man(a1-6)[Man(a1-3)]Man(a1-6)[Man(a1-2)Man(a1-2)Man(a1-3)]Man(b1-4)GlcNAc(b1-4)GlcNAc
# Procedure, shortened: as §1
# Man(a1-3)[Man(a1-6)]Man = target: Man(a1-3)[Man(a1-6)]Man
# Procedure, shortened: as §1
# [13] = target: Man(a1-3)[Man(a1-6)]Man(a1-6)[Man(a1-2)Man(a1-3)]Man(b1-4)GlcNAc(b1-4)GlcNAc
# Procedure, shortened: as §1
# [14] = target: Neu5Ac(a2-3)Gal(b1-3)[Neu5Ac(a2-3)Gal(b1-4)]GlcNAc
# Procedure, shortened: as §1
# [15] = target: Neu5Ac(a2-3)Gal(b1-4)GlcNAc(b1-2)Man(a1-3)[GlcNAc(b1-2)Man(b1-4)GlcNAc(b1-2)Man(a1-6)]Man(b1-4)GlcNAc(b1-4)GlcNAc
# Procedure, shortened: as §1
# [16] = target: Neu5Ac(a2-3)Gal(b1-4)GlcNAc(b1-3)GalNAc
# Procedure, shortened: as §1
# [17] = target: Neu5Ac(a2-3)Gal(b1-4)[Fuc(a1-3)]GlcNAc(b1-3)Gal
# Procedure, shortened: as §1
# [18] = target: Neu5Ac(a2-3)Gal(b1-4)[Fuc(a1-3)]GlcNAc(b1-6)[Neu5Ac(a2-3)Gal(b1-3)]GalNAc
# Procedure, shortened: as §1
# [19] = target: Neu5Ac(a2-6)Gal(b1-4)GlcNAc(b1-3)Gal(b1-3)GlcNAc
# Procedure, shortened: as §1
# [20] = target: Neu5Ac(a2-6)Gal(b1-4)GlcNAc(b1-3)Gal(b1-4)[Fuc(a1-3)]GlcNAc(b1-3)Gal(b1-4)[Fuc(a1-3)]GlcNAc
# Procedure, shortened: as §1
# Neu5Ac(a2-8)Neu5Ac = target: Neu5Ac(a2-8)Neu5Ac
# Procedure, shortened: as §1
# [21] = target: Neu5Ac(a2-8)Neu5Ac(a2-8)Neu5Ac
# Procedure, shortened: as §1
# [22] = target: Neu5Ac(b2-6)Gal(b1-4)GlcNAc
# Procedure, shortened: as §1
binder,measurement,setting,value
"Ficolin B (Rattus norvegicus), P57756 (protein) MVLGSAALFVLSLCVTELTLHAADTCPEVKVLDLEGSNKLTILQGCPGLPGALGPKGEAGAKGDRGESGLPGHPGKAGPTGPKGDRGEKGVRGEKGDTGPSQSCATGPRTCKELLTRGYFLTGWYTIYLPDCRPLTVLCDMDTDGGGWTVFQRRIDGTVDFFRDWTSYKQGFGSQLGEFWLGNDNIHALTTQGTNELRVDLADFDGNHDFAKYSSFQIQGEAEKYKLILGNFLGGGAGDSLTSQNNMLFSTKDQDNDQGSSNCAVRYHGAWWYSDCHTSNLNGLYLRGLHKSYANGVNWKSWKGYNYSYKVSEMKVRLI",glycan array binding signal (z-score),[1],-0.165
same,glycan array binding signal (z-score),Fuc(a1-2)Gal(b1-3)GlcNAc,-0.197
same,glycan array binding signal (z-score),Fuc(a1-2)Gal(b1-4)GlcNAc,-0.192
same,glycan array binding signal (z-score),[2],-0.205
same,glycan array binding signal (z-score),[3],-0.214
same,glycan array binding signal (z-score),[4],-0.169
same,glycan array binding signal (z-score),[5],1.56
same,glycan array binding signal (z-score),[6],-0.085
same,glycan array binding signal (z-score),Gal3S(b1-4)GlcNAc6S,-0.2
same,glycan array binding signal (z-score),[7],-0.2
same,glycan array binding signal (z-score),[8],-0.127
same,glycan array binding signal (z-score),[9],0.051
same,glycan array binding signal (z-score),Kdn(a2-6)Gal(b1-4)GlcNAc,-0.209
same,glycan array binding signal (z-score),[10],-0.224
same,glycan array binding signal (z-score),[11],-0.212
same,glycan array binding signal (z-score),[12],-0.18
same,glycan array binding signal (z-score),Man(a1-3)[Man(a1-6)]Man,-0.166
same,glycan array binding signal (z-score),[13],-0.182
same,glycan array binding signal (z-score),[14],3.17
same,glycan array binding signal (z-score),[15],5.65
same,glycan array binding signal (z-score),[16],-0.192
same,glycan array binding signal (z-score),[17],0.01
same,glycan array binding signal (z-score),[18],0.019
same,glycan array binding signal (z-score),[19],0.054
same,glycan array binding signal (z-score),[20],-0.204
same,glycan array binding signal (z-score),Neu5Ac(a2-8)Neu5Ac,3.73
same,glycan array binding signal (z-score),[21],2.69
same,glycan array binding signal (z-score),[22],8.52
